Data on 17 molecules can be found in PubChem BioAssay (NCI).

Test systems include T-47D breast; BT-549 breast; MDA-MB-435 melanoma; SW-620 colon; MCF7 breast; HCT-116 colon; HCC-2998 colon; KM12 colon.
Common to all, as to experiment: NCI-60 one-dose screen, 48 h (100 = growth as untreated, 0 = no growth, -100 = all killed)
What all share (conditions): 10 µM unless noted

Compounds without any hit were thinned out: in the full panel of roughly 83,000, 20% have a hit.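 Assay: single dose, 48 h. Readout: percent growth (0 = no net growth; negative = cell death). Active: <10.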 Unmarked numbers belong to inactive results. Active and inactive are the calls of the source.

`COc1ccc(/C(C)=N/NC(=O)CSc2nc3ccccc3c(=O)n2CCc2ccc(S(N)(=O)=O)cc2)cc1`: the growth in the assay on T-47D breast was 22.3%; with BT-549 breast, 64.2%; with MDA-MB-435 melanoma, 16.7%; in the assay on SW-620 colon, 54.6%; in the assay with MCF7 breast, 59.1%; in the assay on HCT-116 colon it was -47% (active). The growth is 74.8% in the assay with HCC-2998 colon and 25.1% with KM12 colon.

In the case of `Oc1ccc(-c2nnc3c4[nH]ccc4ncn23)cc1`, the growth in the assay with T-47D breast is 93.4%; in the assay with BT-549 breast it was 89.2%; with MDA-MB-435 melanoma, 97.5%; with SW-620 colon, 108%; with MCF7 breast, 92.1%; with HCT-116 colon it was 88.8%. The growth was 105% with HCC-2998 colon and 104% with KM12 colon.

Take `CCN1C(=O)N(CC)C2C1N=C(SC)N2/N=C/C=C/c1ccccc1OC` (stereo not drawn): the growth in the assay with T-47D breast is 54.2%; in the assay on BT-549 breast it was 12.8%; with MDA-MB-435 melanoma, 2.95% (active); in the assay with SW-620 colon, 22.7%; in the assay with MCF7 breast it was 12.9%; with HCT-116 colon, 6.51% (active). Moreover, the growth with HCC-2998 colon is 10.5%; in the assay with KM12 colon, 4.92% (active).

With `C=C(c1ccc(C(=O)NCCCn2ccnc2)cc1)c1cc2c(cc1C)C(C)(C)CCC2(C)C`, the growth with T-47D breast is -16.9% (active); in the assay on BT-549 breast it was 39.7%; in the assay on MDA-MB-435 melanoma, -27% (active); with SW-620 colon, 16.5%; with MCF7 breast it was 35.5%; in the assay on HCC-2998 colon, 26.8%. Moreover, the growth with KM12 colon was 24.5%.

As to `O=c1oc2ccccc2cc1-c1cc(-c2ccc(-c3cc(-c4cc5ccccc5oc4=O)nc(-c4cc5ccccc5oc4=O)c3)cc2)cc(-c2cc3ccccc3oc2=O)n1`, the growth is 91.1% with T-47D breast; 106% in the assay with BT-549 breast; 114% in the assay on MDA-MB-435 melanoma; 110% with SW-620 colon; 68.6% in the assay with MCF7 breast; 110% with HCC-2998 colon. In addition, in the assay on KM12 colon, the growth was 103%.

As for `COc1ccc2c(c1)N(Cc1ccc(Cl)cc1)CCC2N1CCCC1=O` (stereo not drawn), the growth with T-47D breast is 31.5%; in the assay on BT-549 breast, 16.1%; with MDA-MB-435 melanoma, 46.2%; in the assay with SW-620 colon it was 72.1%; with MCF7 breast, 35.5%; in the assay on HCC-2998 colon, 49.7%. In the assay on KM12 colon, the growth is 50.4%.

On to `CCCCCCCCCCCCCCCCCC(=O)[O][Sn]([CH2]CCC)([CH2]CCC)[CH2]CCC`, for which the growth with T-47D breast was -78.9% (active); in the assay on BT-549 breast it was -94.3% (active); in the assay with MDA-MB-435 melanoma it was -87.2% (active); with SW-620 colon, -83.6% (active); with MCF7 breast, -93.1% (active); in the assay on HCT-116 colon it was -96.2% (active). Further, the growth was -99.1% (active) in the assay on HCC-2998 colon and -96.2% (active) with KM12 colon.

Consider `CN(C)CC(=O)c1ccc2cc(Br)c3ccccc3c2c1`, for which the growth is 37.1% with T-47D breast; 60.2% in the assay on BT-549 breast; 83.6% with MDA-MB-435 melanoma; 54.7% in the assay with SW-620 colon; 63.6% with MCF7 breast; 49.3% in the assay with HCT-116 colon. In addition, the growth with KM12 colon is 63.7%.

Consider `Clc1ccc(Cl)c(N=Cc2ccc3c(c2)OCO3)c1`, for which the growth with T-47D breast was 101%; in the assay with BT-549 breast, 96.2%; in the assay on MDA-MB-435 melanoma, 106%; in the assay with SW-620 colon, 107%; in the assay with MCF7 breast, 108%; in the assay with HCT-116 colon, 104%. The growth was 98.5% in the assay with HCC-2998 colon and 106% in the assay with KM12 colon.

In the case of `Cn1c(=O)c2c(nc(N/N=C/c3ccccc3Cl)n2C)n(C)c1=O`, the growth was 105% in the assay with T-47D breast; 102% in the assay on BT-549 breast; 109% in the assay on MDA-MB-435 melanoma; 108% with SW-620 colon; 96.2% in the assay with MCF7 breast; 97.5% in the assay with HCT-116 colon. Moreover, the growth with KM12 colon is 140%.

As for `O=C(C(=O)N1CCCC1)c1cn(CCCn2cc(C(=O)C(=O)N3CCCC3)c3cc(Br)ccc32)c2ccc(Br)cc12`, the growth with T-47D breast was 70.8%; in the assay on BT-549 breast it was 84.7%; in the assay with MDA-MB-435 melanoma it was 74.3%; in the assay on SW-620 colon it was 85.5%; in the assay on MCF7 breast it was 61.6%; in the assay on HCT-116 colon it was 58.6%. In addition, the growth in the assay on HCC-2998 colon is 81.6%; with KM12 colon, 86.2%.

For `COc1ccc(Cl)cc1Nc1nc(C(F)(F)F)ccc1C(=O)NN`, the growth is 29.4% with T-47D breast; 20.2% in the assay with BT-549 breast; 40.2% with MDA-MB-435 melanoma; 88.6% with SW-620 colon; 90.4% in the assay with MCF7 breast; 38.8% with HCT-116 colon. For the same molecule, the growth in the assay with KM12 colon is 38.6%.

As to `O=C1NN(C(=O)c2ccccc2)C(c2ccc(Cl)c(Cl)c2)=C/C1=C\c1ccccc1[N+](=O)[O-]`, the growth in the assay with T-47D breast is 27.6% [6.75 µM]; with BT-549 breast, -7.17% [6.75 µM] (active); in the assay on MDA-MB-435 melanoma it was 58.5% [6.75 µM]; in the assay on SW-620 colon, 13.7% [6.75 µM]; in the assay with MCF7 breast, 8.91% [6.75 µM] (active); in the assay on HCT-116 colon, 5.02% [6.75 µM] (active). In addition, the growth with HCC-2998 colon was -20.5% [6.75 µM] (active); in the assay with KM12 colon, 4.6% [6.75 µM] (active).

As for `COc1ccc(-c2cc(C(=O)Nc3ccc(Br)cc3)nc3[nH]c(=O)sc23)cc1`, the growth was -0.894% (active) in the assay with T-47D breast; 47% with BT-549 breast; 39.6% in the assay on MDA-MB-435 melanoma; 57.1% in the assay on SW-620 colon; 24.3% in the assay on MCF7 breast; 32.1% in the assay on HCT-116 colon. The values for the growth with HCC-2998 colon and with KM12 colon were 36.1% and 34.7%, respectively.

For the molecule `O=C(NNC(=O)c1cccc(Cl)c1)c1ccccc1`, the growth with T-47D breast was 103%; in the assay with BT-549 breast it was 111%; in the assay on MDA-MB-435 melanoma it was 103%; in the assay with SW-620 colon, 106%; in the assay on MCF7 breast it was 105%; in the assay on HCC-2998 colon it was 105%. The growth in the assay with KM12 colon was 111%.

Take `CCOC(=O)C(CCCCC(NC(C)=O)(C(=O)OCC)C(=O)OCC)(NC(C)=O)C(=O)OCC`: the growth in the assay with T-47D breast was 89.4%; in the assay on BT-549 breast it was 107%; in the assay with MDA-MB-435 melanoma it was 104%; in the assay with SW-620 colon, 104%; in the assay on MCF7 breast it was 98.3%; in the assay on HCC-2998 colon, 109%. Also, the growth in the assay on KM12 colon was 100%.

In the case of `CCOC(=O)C1OC2(CCCC2)OC1C(=O)OCC` (stereo not drawn), the growth is 98.4% with T-47D breast; 98.9% in the assay on BT-549 breast; 112% in the assay with MDA-MB-435 melanoma; 113% in the assay on SW-620 colon; 98.2% in the assay on MCF7 breast; 98% in the assay on HCT-116 colon. Moreover, the growth with HCC-2998 colon and in the assay on KM12 colon was 104% in each case.
